Hits are enriched below; roughly 27% of the tested compounds scored in any of these assays.
CYP2C19 inhib – blockers of cytochrome P450 2C19 activity – biochemical, luminescence, ADME assay, primary screen; CYP2C19 Supersomes, luciferin-H EGE luminescence, 30 min; inhibition, % at 5 µM; hit rate 21% among 96,000; AID 778, 2007; P33261;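 active means CYP2C19 inhibition above a set limit at 5 µM in the primary screen, cut at about 50% in these data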;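 further: plate controls were negative control wells for no effect and 2.5 mM tranylcypromine positive control for full effect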
CYP2C9 act – human CYP2C9 activators, primary screen, biochemical, luminescence; Cytochrome P450 2C9 (Homo sapiens), P11712; recombinant CYP2C9, luciferin-H conversion; hits give high values; factor 1 = untreated enzyme, 0 = blocked; activation factor at 5 µM; hit rate 1.4% among 96,000; AID 1024, 2008;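 active means activation factor of 2 or more for CYP2C9 at a 5 µM dose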;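 further: 0 = sulfaphenazole-blocked wells and 1 = vehicle-only wells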
CYP2C9 inhib – blockers of cytochrome P450 2C9 activity – biochemical, luminescence, ADME assay, primary screen; P11712; CYP2C9 Supersomes, luciferin-H conversion; inhibition, % at 5 µM; hit rate 20% among 96,000;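 active means blocking of liver enzyme CYP2C9 beyond about 50% at 5 µM, limit read from the data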
Cav3 T inh – Cav3.2 calcium influx blockers – cell-based, Fluo-4 calcium fluorescence, FDSS, MLSMR library, primary screen | Voltage-dependent T-type calcium channel subunit alpha-1H (Homo sapiens), O95180 | Cav3.2-expressing cells; hits give low values | B-score at 10 µM | hit rate 4% among 100,000;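 active means single-dose well whose peak fluorescence ratio is a statistical outlier from its plate by either plate-standardised score or position-corrected B-score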
CYP2C19 activ – human CYP2C19 activators, primary screen, biochemical, luminescence; Cytochrome P450 2C19 (Homo sapiens), P33261; AID 1025, 2008; 96,000 tested, under 10 active; activation factor at 5 µM; recombinant CYP2C19, luciferin-H EGE luminescence; hits give high values; 0 = fully inhibited enzyme, 1 = untreated enzyme;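 active means activation factor of at least 2 at 5 µM in the primary screen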;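 further: 0 = wells with 2.5 mM tranylcypromine and 1 = vehicle-only wells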
Numbers without * were called inactive; . = no result shown.

SMILES | CYP2C19 inhib | CYP2C9 act | CYP2C9 inhib | Cav3 T inh | CYP2C19 activ
CCOC(=O)N1CCN(c2cc(=O)n(Cc3ccc(F)cc3)c(=O)[nH]2)CC1 | . | . | . | 0.42 | .
Cn1cccc1C(=O)N1CCN(c2cccc(C(F)(F)F)c2)CC1 | 76* | 0.8 | 22 | -0.84 | 0.2
COc1cccc(CNC(=O)c2ccccc2N)c1 | 78* | 0.9 | 9 | 0.74 | 0.2
O=C(CCO)c1ccc(O)cc1 | . | . | . | 0.68 | .
CCCn1nc(C(=O)NCCc2ccc(S(N)(=O)=O)cc2)c2ccccc2c1=O | -14 | 0.6 | 36 | -0.23 | 1.1
CCOC(=O)c1c(-c2ccccc2)csc1NC(=O)c1ccc(S(=O)(=O)N2CC(C)OC(C)C2)cc1 (centres undefined) | 39 | 0.2 | 77* | . | 0.6
CCOc1ccccc1C1C(C(=O)OC)=C(N)OC2=C1C(=O)CCC2 (centres undefined) | 93* | 0.3 | 70* | -1.7 | 0.1
CCOC(=O)c1c(C)oc2ccc(OCc3cc(C(=O)OC)oc3C)cc12 | 64* | 0.1 | 86* | -0.58 | 0.4
CN(C)c1ccc(C2NCC(CCl)O2)cc1 (centres undefined) | 17 | 1.1 | -8 | 0.024 | 0.8
O=C(NCCCN1CCN(Cc2ccccc2)CC1)c1nnc(Cc2c(F)cccc2Cl)o1 | 34 | 0.4 | 56* | 0.28 | 0.7
COCCOc1nc2c(c(=O)n(C)c(=O)n2C)n1Cc1cccc(OC)c1 | 12 | 0.6 | 36 | 0.14 | 0.9
COCCNC(=O)C1CCC(Cn2c(=S)[nH]c3ccccc3c2=O)CC1 (centres undefined) | 53* | 0.4 | 61* | 0.85 | 0.5
CCOC(=O)Nc1ccc([N+](=O)[O-])cc1OC | . | . | . | 0.075 | .
NS(=O)(=O)c1cccnc1Nc1ccc(Cl)c(Cl)c1 | 50 | 0.6 | 43 | . | 0.5
COc1ccccc1N(CC(=O)NC1CCCC1)C(=O)CCC(=O)Nc1cc(C)on1 | 63* | 0.3 | 65* | 0.12 | 0.4
Cc1ccccc1-n1c(=O)c2ccccc2n2nnnc12 | 58* | 1.1 | -8 | . | 0.4
CCN(CC)S(=O)(=O)c1ccc2oc(C(=O)NCCCN3CCOCC3)c(C)c2c1 | 21 | 0.8 | 23 | 0.91 | 0.8
Cc1cccc(N(CC(=O)Nc2ccc(CC#N)cc2)S(C)(=O)=O)c1 | 25 | 0.9 | 9 | 0.14 | 0.7
CCn1c(=O)c(C(=O)Nc2cnccn2)c(O)c2ccccc21 | 10 | 1 | -1 | . | 0.9
Cc1cc(C(=O)NCCN2CCN(c3cccc(Cl)c3)CC2)n(-c2ccccc2)n1 | 10 | 0.9 | 12 | 0.28 | 0.9
CC(=O)n1c2c(c3ccccc31)OC(N)=C(C#N)C2c1ccc(C(C)C)cc1 (centres undefined) | 39 | 0.3 | 72* | 0.0093 | 0.6
COCCNC(=O)C(c1ccco1)N(C(=O)Cn1nnc2ccccc21)c1cc(C)ccc1C (centres undefined) | 36 | 0.9 | 12 | 0.034 | 0.6
CCCC(=O)NCCCc1nc2ccccc2n1C(C)C | 7 | 1.4 | -41 | 0.59 | 0.9
Cn1c2ccccc2c(=O)n2c(=O)c3ccccc3cc12 | 68* | 0.4 | 56* | 0.045 | 0.3
O=C(NCc1ccccc1)c1csc2c1CCCCC2 | 35 | 4* | -304 | -3.4 | 0.6
SMILES | CYP2C19 inhib | CYP2C9 act | CYP2C9 inhib | Cav3 T inh | CYP2C19 activ
CC(CCc1ccco1)NC(=O)Nc1cccc(F)c1 (centres undefined) | 84* | 0.2 | 83* | -0.66 | 0.2
Cc1cc(C)c(NC2=NS(=O)(=O)c3ccccc32)c(C)c1 | -8 | 1 | 3 | 0.025 | 1.1
CN(C[C@H](Cc1ccccc1)N(C[C@H](Cc1ccccc1)N(CC1(c2ccccc2)CC1)N=O)N=O)N=O | . | . | . | -1.4 | .
C=CCn1c(N)c(C(=O)NCc2cccnc2)sc1=S | 96* | 0.2 | 78* | -0.045 | 0
COc1ccc(N2C(=O)CCC2(C#N)c2ccc(Br)cc2)cc1 (centres undefined) | 57* | 0.9 | 9 | -1.2 | 0.4
Cn1c(SCc2ccc(C#N)cc2)nnc1-c1cccc(Cl)c1 | 74* | 0.5 | 47 | -1.3 | 0.3
COc1cc(C(=O)Oc2cccc(C)c2)cc(OC)c1OC | 10 | 0.7 | 26 | -0.021 | 0.9
CC(C)(C)OC(=O)NCCc1nnc(SCC(=O)c2ccc(Cl)cc2)o1 | 77* | 0.3 | 70* | -1.7 | 0.2
CC1CN=C(N(C(=O)Nc2ccccc2)c2ccc(S(=O)(=O)N3CCOCC3)cc2)S1 (centres undefined) | 7 | 0.5 | 46 | -3.1 | 0.9
O=C(CSCc1ccccc1Cl)NNC(=S)Nc1ccccc1 | 86* | 0.3 | 75* | -2.1 | 0.1
CCS(=O)(=O)NCC(c1cccnc1)N1CCN(c2ccc(F)cc2)CC1 (centres undefined) | 4 | 1 | 3 | -0.18 | 1
CCOC(=O)c1c(CN2CCC(C)CC2)oc2ccc(OC)cc12 | 52* | 0.8 | 23 | -4.2* | 0.5
CC(C)C[C@H]1COCCS(=O)(=O)N1Cc1cccc(F)c1 | . | . | . | 0.015 | .
CCOc1ccc(C2CC(c3cccc(OC)c3)n3nc(N)nc3N2)cc1 (centres undefined) | 3 | 0.8 | 21 | 1.7 | 1
Cc1ccc(/C=N/NC(=O)c2csc3c2CCCC3)cc1 | 7 | 1.4 | -41 | -4.9* | 0.9
CN1CCN(C(=O)c2ccccc2NC(=O)Cc2ccccc2)CC1 | 5 | 1 | 3 | 1 | 0.9
Cc1ccc(-c2nn(CC(N)=O)c(=O)c3ccccc23)cc1S(=O)(=O)N(C)C | -24 | 0.4 | 59* | 0.91 | 1.2
Nc1nc(-c2cccnc2)nn1C(=O)CCc1ccccc1 | . | . | . | 1.3 | .
CNC(=S)N1CCN(c2c(F)cc3c(=O)c(C(=O)O)cn(C4CC4)c3c2OC)CC1C (centres undefined) | 4 | 0.7 | 28 | 4.4* | 1
Cc1c(Cl)cccc1NC(=O)CSc1nnc(CCNC(=O)OC(C)(C)C)o1 | 78* | 0.3 | 68* | 0.27 | 0.2
